High-throughput results deposited in PubChem by National Center for Advancing Translational Sciences (NCATS).
USP1-UAF1 inh: USP1/UAF1 (human) deubiquitinase inhibition | O94782 | Potency, µM (series often up to 57.1 µM), most hits filed as inhibitors | recombinant USP1/UAF1, Ub-Rhodamine cleavage fluorescence | 390,000 tested, 0.23% active; note: nearly all actives have a fitted effect of over 60% in size
Target sequence (O94782 whole entry, looked up): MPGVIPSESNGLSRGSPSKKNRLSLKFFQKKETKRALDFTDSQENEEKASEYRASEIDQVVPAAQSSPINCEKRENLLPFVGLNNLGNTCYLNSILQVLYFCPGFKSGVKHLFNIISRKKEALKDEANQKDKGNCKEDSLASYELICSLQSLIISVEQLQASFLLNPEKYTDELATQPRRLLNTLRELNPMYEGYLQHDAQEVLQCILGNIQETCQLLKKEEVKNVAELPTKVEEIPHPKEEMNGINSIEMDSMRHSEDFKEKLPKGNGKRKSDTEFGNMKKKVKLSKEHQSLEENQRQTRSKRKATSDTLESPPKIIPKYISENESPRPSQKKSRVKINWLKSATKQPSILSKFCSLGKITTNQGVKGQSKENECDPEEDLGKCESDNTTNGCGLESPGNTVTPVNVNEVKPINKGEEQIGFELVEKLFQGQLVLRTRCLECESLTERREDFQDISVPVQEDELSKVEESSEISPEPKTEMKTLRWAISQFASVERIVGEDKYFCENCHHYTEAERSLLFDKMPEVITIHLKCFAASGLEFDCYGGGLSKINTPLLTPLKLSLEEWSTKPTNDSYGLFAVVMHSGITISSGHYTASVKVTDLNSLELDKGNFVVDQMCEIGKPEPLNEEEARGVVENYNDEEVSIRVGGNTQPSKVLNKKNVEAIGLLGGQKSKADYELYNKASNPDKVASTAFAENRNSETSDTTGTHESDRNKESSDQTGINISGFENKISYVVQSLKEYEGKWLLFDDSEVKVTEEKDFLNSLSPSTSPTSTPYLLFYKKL
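High-throughput fluorogenic screen: 1nM USP1/UAF1 complex, Ub-Rho substrate 150nM final, 50mM HEPES pH 7.8 with 0.5mM EDTA, 0.1 mg/ml BSA, 1mM TCEP and 0.01% Tween-20.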
EPAC2 antagonist: blocks human EPAC2 exchange factor | 360,000 tested, 0.18% active | Potency, µM (series often up to 114 µM), hits mostly inhibitors | EPAC2 GEF exchange of Rap1B-BODIPY-GDP, fluorescence | Q8WZA2; note: nearly all actives have a fitted effect of over 45% in size
EPAC1 agonist: activates human EPAC1 exchange factor. O95398. EPAC1 agonist qHTS, biochemical assay; response scale: 100% = response to 6.5 mM cAMP. Potency, µM (doses to about 154 µM), usual class: activators. 360,000 tested, 0.073% active. AID 720707; note: nearly all actives have a fitted effect of over 60% in size
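Read-out is the fluorescence drop as BODIPY-GDP leaves Rap1B (480 nm excitation, 540 nm emission), recorded every 5 minutes over 30 minutes. Reactions held 100 nM EPAC1, 250 nM Rap1B–BODIPY-GDP and 50 uM GDP, with 6.5 mM cAMP setting full activation.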
EPAC2 agonist: activates human EPAC2 exchange factor. EPAC2 activation, biochemical qHTS; response scale: 100% = 6.5 mM cAMP response. 360,000 tested, 0.079% active. Potency, µM (top dose mostly 154 µM), hits mostly activators. AID 720711. Q8WZA2; note: nearly all actives have a fitted effect of over 50% in size
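Exchange assay: 100 nM EPAC2 with 250 nM Rap1B-BODIPY-GDP and 50 uM GDP. Fluorescence (ex 480/em 540 nm) read every 5 min for 30 min at room temperature. Data normalized to 6.5 mM cAMP as agonist control.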
EPAC1 antag: antagonists of human EPAC1; 360,000 tested, 0.14% active; EPAC1 GEF assay, Rap1b-BODIPY-GDP exchange fluorescence; Potency, µM (highest dose often 115 µM), hits mostly inhibitors; O95398; note: nearly all actives have a fitted effect of over 50% in size
12-LOX inh: blocks human arachidonate 12S-lipoxygenase; purified 12hLO, xylenol orange hydroperoxide absorbance; 580,000 tested, 1.1% active; Potency, µM (top dose mostly 108 µM), actives largely listed as inhibitors
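Purified human 12hLO (150 nM final) in 25 mM Hepes, 0.01% Triton X-100, pH 7.0 was preincubated 15 min at room temperature with compound. Then 40 uM arachidonic acid was added, 30 min. Hydroperoxide was read by Fe-XO absorbance ratio 573/405 nm.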
Numbers stand for hits; . = inactive; ? = inconclusive; / = no result shown; ! = a repeat was not active. Sampled rows, rich in hits. Any-hit rate of the full collection: about 1.3%. Calls come from the whole dose curve; as a rule, active = well fitted curve in the direction sought with a large enough effect; inconclusive = small, poorly fitted or top-dose-only effect, or another doubt; inactive = no such curve, though single readings can be large; an effect the other way counts as inactive or inconclusive.

SMILES	USP1-UAF1 inh	EPAC2 antagonist	EPAC1 agonist	EPAC2 agonist	EPAC1 antag	12-LOX inh
Cc1ccc(C2=NC3(CCN(C(=O)c4cccc(F)c4)CC3)ON2)cc1	/	/	/	/	/	.
O=C1CC(C(=O)Nc2ccc(F)c(F)c2)n2nc(-c3ccccc3)cc2N1 (centres undefined)	/	/	/	/	/	.
CN(C)C(=O)c1ccc(Nc2cc3c(cn2)cc(-c2ccc(C(=O)N(C)C)cc2)n3Cc2ccccc2)cc1	/	/	/	/	/	.
CCOc1ccc(-c2noc(-c3nnn(-c4cccc(Cl)c4C)c3N)n2)cc1	/	/	/	/	/	.
O=C(O)c1cc(-c2ccc(/C=C3/SC(=S)N(Cc4ccccc4)C3=O)o2)ccc1Cl	25µM	?	.	.	.	13µM
Cc1c(Cl)cccc1Nc1n[nH]c(=S)s1	.	.	.	.	.	22.4µM
NC1=CC(=O)C(=O)c2ccccc21	16µM	.	.	.	.	.
COc1ccc(-[n+]2c(C)cc(/C=C3\Sc4ccccc4N3C)cc2C)cc1	.	.	.	.	.	?
Cc1nn(-c2ccc(C(F)(F)F)cc2)c(C)c1[C@@H]1C=C[C@@H](NC(=O)COCC(=O)O)C1	/	/	/	/	/	.
Cc1ccc(N2C(=O)/C(=C/c3cccnc3)SC2=S)cc1	.	.	.	.	.	.
O=C(NC(=S)NNC(=O)c1ccccc1[N+](=O)[O-])c1ccc(Br)cc1	.	.	.	.	.	3.5µM
N[C@@H](C(=O)N[C@@H]1C(=O)N2C(C(=O)O)=C(Cl)CS[C@H]12)c1ccccc1	.	.	.	.	.	.
C=CCOc1ccc(/C(O)=C2\C(=O)C(=O)N(CCOC)C2c2cccnc2)cc1 (centres undefined)	.	.	.	.	.	40µM
O=C(c1ccsc1)N(Cc1ccco1)C1CC1	/	/	/	/	/	35µM
COc1ccc(C(=O)N2CCC3(CC2)NC(=O)N(c2cccc(Cl)c2)N3)cc1	/	/	/	/	/	1.8µM
CC(=O)N1CCN(C(=O)CCc2ncc(-c3ccccc3)o2)CC1	/	/	/	/	/	.
COc1ccc(Nc2cc3c(nc2OC)nc(CCc2ccccc2)n3C)cn1	/	/	/	/	/	.
CCCN(CCC)S(=O)(=O)N1CC=C(c2c(OC)cc(OC)cc2OC)CC1	/	/	/	/	/	.
CC(C)NC(=O)COc1ccc(/C=N/NC(=O)C(C)SCc2ccccc2)cc1 (centres undefined)	/	/	/	/	/	.
COc1ccc(N/C=C2\C(=O)CCc3c2oc2cc(Cl)c(O)c(Cl)c32)cc1	.	.	.	.	.	6.3µM
Cc1cccc(/C=N\N=C\c2cccc(C)c2)c1	.	.	.	.	.	.
O=C1c2c(nc(COc3ccc(F)cc3F)n2Cc2ccccc2)NCCN1CCOc1ccccc1	/	/	/	/	/	.
O=C(NC(=S)NCc1ccncc1)c1ccccc1	.	.	.	.	.	.
COc1ccc(C(=O)/C=C2\Sc3ccccc3N2C)cc1	.	.	.	.	.	.
COC(=O)C1=C(C)N(Cc2ccccc2)C(=S)NC1c1ccc(-c2ccccc2)cc1 (centres undefined)	/	/	/	/	/	22.4µM
SMILES	USP1-UAF1 inh	EPAC2 antagonist	EPAC1 agonist	EPAC2 agonist	EPAC1 antag	12-LOX inh
COc1cc(C#N)ccc1OC(C(=O)NC1CC1)c1ccc(F)cc1 (centres undefined)	/	/	/	/	/	.
CC(C)c1ccc(/C=N/NC(=O)c2ccncc2)cc1	/	/	/	/	/	.
COc1ccc(/C=N/n2c(-c3ccc(C)cc3)n[nH]c2=S)cc1OC	.	.	.	.	.	10µM
CCOC(=O)CSC(=S)N(C)C	/	/	/	/	/	.
Cc1noc(/C=C/c2cccnc2)c1[N+](=O)[O-]	.	.	.	.	.	.
CN(Cc1ccccc1)C(=O)C[C@@H]1O[C@H](CNC(=O)Nc2cccc(F)c2)[C@@H](O)[C@H]1O	/	/	/	/	/	.
N=C1/C(=C/c2coc3ccccc3c2=O)C(=O)N=C2SC(c3ccco3)=NN12	.	.	89.1µM	100µM	.	/
Cc1ccccc1Cn1ccc(NC(=O)C2=CC(c3ccc(F)cc3)=NS(=O)(=O)N2C)n1	/	/	/	/	/	.
COc1ccccc1N1CCN(S(=O)(=O)c2cc(C)c(C)cc2OC)CC1	/	/	/	/	/	.
CCOc1ccc(C(C)NC(=S)NCc2ccc(F)cc2)cc1 (centres undefined)	?	.	.	.	.	?
Cc1ccc(C(=O)NC(=S)/C=C2\N(C)c3ccccc3C2(C)C)cc1	.	.	.	.	.	10µM
CCn1nc(C(=O)Nc2ncc(C)s2)c2ccccc2c1=O	/	/	/	/	/	.
O=C1NN(c2ccc(Br)cc2)C(=O)/C1=C\c1ccc(O)cc1O	.	.	.	.	.	39.8µM
Cc1ccc(C)n1C1C(=O)N(Cc2ccc(C(C)C)cc2)c2c(F)cccc21 (centres undefined)	/	/	/	/	/	32µM
Cc1ccc(-c2cn3ccccc3n2)cc1NS(=O)(=O)c1ccccc1	/	/	/	/	/	.
O=C(NC(=S)Nc1ccccc1Br)c1ccc2c(c1)OCO2	.	.	.	.	.	?
O=C1NN(c2cccc(Br)c2)C(=O)/C1=C\c1ccc(O)cc1	?	.	.	.	.	15.8µM
O=C(NN=C1c2ccccc2-c2ccccc21)c1ccccc1	.	.	.	.	.	?
COc1ccc(CCNC(=S)NC(=O)c2cccc([N+](=O)[O-])c2)cc1OC	.	.	.	.	.	35µM
COc1ccc(N2CCN(c3nc(=S)n(-c4ccccc4)c(C)c3C(C)=O)CC2)cc1	.	.	.	.	.	40µM
COc1cc(C(=O)NC(=S)NNC(=O)[C@H]2C[C@@H]2c2ccccc2)cc(OC)c1OC	.	.	.	.	.	32µM
O=C(CCc1c[nH]c2ccccc12)Nc1ccccc1F	/	/	/	/	/	.
CC(=O)c1cc2c(ccc3ccccc32)o1	/	/	/	/	/	32µM
Cn1c(NCc2ccc3c(c2)OCO3)nc2c1c(=O)n(Cc1ccccc1Cl)c(=O)n2C	/	/	/	/	/	.
Cc1nn(-c2ccccc2)c(Cl)c1/C=C1\SC(=S)N(CCCCCC(=O)O)C1=O	?	39.8µM	.	.	.	.
SMILES	USP1-UAF1 inh	EPAC2 antagonist	EPAC1 agonist	EPAC2 agonist	EPAC1 antag	12-LOX inh
O=C(O)COc1ccc(NC(=O)C(c2ccccc2)c2ccccc2)cc1	.	20µM	.	.	.	?
O=C(Cc1n[nH]c(=O)c2ccccc12)NCC(=O)N1CCN(c2ccccc2)CC1	/	/	/	/	/	11.2µM
COc1ccnc(-c2nnc3ccc(N4CCc5ccccc5CC4)nn23)c1	/	/	/	/	/	50.1µM
O=C(O)c1cc(S(=O)(=O)Nc2ccccc2C(=O)O)ccc1O	.	.	.	.	.	.
O=C(NCc1ccccn1)C1c2ccccc2C(=O)N(C2CCCCC2)C12CCCCC2 (centres undefined)	/	/	/	/	/	.
CC(=O)N1N=C(c2ccc(Br)cc2)CC1c1ccc(Br)cc1 (centres undefined)	.	.	.	.	.	?
COc1cc(/C=C(\CC(=O)O)c2nc3ccccc3s2)cc(OC)c1O	.	.	.	.	.	35µM
CCN(CC)c1ccc(/C=C(\C#N)C(=O)c2ccc(Br)cc2)cc1	25.1µM	.	112µM	100µM	.	.
